EPAC2 antag – Validation qHTS for antagonist of cAMP-regulated guanine nucleotide exchange factor 4 (EPAC2). EPAC2 Rap1B BODIPY-GDP exchange, fluorescence. Potency, µM (doses to about 112 µM), for inactives: top-dose activity, negative = inhibition, most hits filed as inhibitors. AID 1645886, 2021. 1.7% of 16,000 active;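 also: 100% = activation by cAMP agonist control; nearly all actives have a fitted effect of over 40% in size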
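Fluorescent exchange read-out: 100 nM EPAC2 with 250 nM RAP1B–BODIPY-GDP and 50 uM GDP; BODIPY-GDP release lowers fluorescence. Read at 480/540 nm every 5 min for 30 min at room temperature; normalized to 6.5 mM cAMP.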
EPAC1 agonist – Validation qHTS for agonist of cAMP-regulated guanine nucleotide exchange factor 3 (EPAC1) | Rap guanine nucleotide exchange factor 3 (Homo sapiens), O95398 | EPAC1 Rap1b BODIPY-GDP exchange, fluorescence | Potency, µM, for the others: max response, positive = active, actives largely listed as activators | 1% of 16,000 active | AID 1645883, 2021; also: nearly all actives have a fitted effect of over 70% in size
* = called active by the depositor; i = inactive; ? = inconclusive; ! = a repeat was not active; [ ] = another dose, or the depositor's remark. Shown are actives, neighbours in structure and some others; about 2.9% of the full set was active somewhere. Calls follow the shape of the dose curve; as a rule, active = well fitted curve in the direction sought with a large enough effect; inconclusive = small, poorly fitted or top-dose-only effect, or another doubt; inactive = no such curve, though single readings can be large; an effect the other way counts as inactive or inconclusive. Unless noted, % is scaled to controls: 0 for no effect and ±100 for the full control effect; potency is read from the fitted curve at half-maximal effect.

SMILES	EPAC2 antag	EPAC1 agonist
Cc1cc2nc3c(=O)[nH]c(=O)nc-3n(CC(O)C(O)C(O)CO)c2cc1C (configuration not stated)	i	35µM*
Cc1[nH]c2ccccc2c1/C=C/c1ccnc2ccccc12	-5%	?
C[C@@H](O[C@H]1OCCN(Cc2n[nH]c(=O)[nH]2)[C@@H]1c1ccc(F)cc1)c1cc(C(F)(F)F)cc(C(F)(F)F)c1	50µM*	-60%
C(=C\c1ccnc2ccccc12)/c1ccnc2ccccc12	-34%	-90%
Cc1cnc2ccccc2c1/C=C/c1ccc(N(C)C)cc1	-34%	100µM*
Nc1ncnc2c1ncn2[C@@H]1O[C@H](COP(=O)(O)OP(=O)(O)OP(=O)(O)OP(=O)(O)OC[C@@H]2O[C@H](n3cnc4c(N)ncnc43)[C@@H](O)[C@H]2O)[C@@H](O)[C@H]1O	-1%	19%
C1=Cc2ccccc2/C1=C\c1ccc2c(c1)OCO2	?	100µM*
COc1ccc(SC[C@H](C)CN2CC[C@H](C)CCC2=O)cc1	50µM*	3%
Cc1[nH]c2ccccc2c1/C=C/c1cnc2ccccc2n1	-5%	9%
COc1cccc(Nc2ncc3nc(-c4ccc(Cl)cc4)c(=O)n(CCC#N)c3n2)c1	?	-195%
COc1ccccc1N1CCN(c2nc(CNC(=O)c3cc(C)oc3C)nc3ccccc23)CC1	-6%	-2%
COc1cccc(Cn2c(=O)c(-c3cn(C)c4ccccc34)nc3cnc(N4CCNCC4)nc32)c1	79µM*	?
COc1cc(C)c(CN2CCOc3ccc(C(O)c4cccnc4)cc3C2)cc1C (configuration not stated)	-22%	6%
O=C1C2CC3CC1CC(O)(C3)C2	-23%	3%
O=C(OCCOCCO)c1ccccc1Nc1cccc(C(F)(F)F)c1	-20%[56.6 µM]	-8%
Cc1ccc2ccccc2n1	10%	-63%
c1ccc(-c2onc(-c3ccco3)c2-c2ccc3[nH]ccc3c2)cc1	?	112µM*
CC[C@]1(O)C[C@H]2CN(CCC3=c4ccccc4=N[C]3[C@@](C(=O)OC)(c3cc4c(cc3OC)N(C)[C@H]3[C@@](O)(C(N)=O)[C@H](O)[C@]5(CC)C=CCN6CC[C@]43[C@@H]65)C2)C1	-14%	20%
COc1ccccc1-c1nc(NCc2cccnc2)c2ccccc2n1	-14%	-21%
O=c1c(-c2cc(F)cc(F)c2)nc2cnc(N3CCNCC3)nc2n1Cc1ccc(F)cc1	50µM*	?
OC[C@H]1O[C@@H](n2cnc3c2NC=NC[C@H]3O)C[C@@H]1O	10%	5%
CC[C@@]1(O)C(=O)OCc2c1cc1n(c2=O)Cc2cc3c([N+](=O)[O-])cccc3nc2-1	-17%	6%
COc1ccc(Oc2ncc3nc(-c4cc(F)cc(F)c4)c(=O)n(CCC#N)c3n2)cc1	-23%	-63%
COc1ccc(-c2nc3cnc(Nc4ccccc4)nc3n(CCC#N)c2=O)cc1	-4%	112µM*
COc1ccccc1-c1ccnc(-n2ncc(C(=O)NC(c3cccnc3)C(F)(F)F)c2C)n1 (configuration not stated)	6%	4%
SMILES	EPAC2 antag	EPAC1 agonist
CN(C)c1ccc(/C=C/c2c(Cl)cnc3ccccc23)cc1	-27%	100µM*
COc1ccc(CNC(=O)C[C@H]2C(=O)N(Cc3ccc(OC)cc3)C[C@@H]2Cc2ccccc2)cc1	?	2%
COC(=O)[C@@H]1C[C@@H](NC(=O)c2cccc3c(C)c(C)[nH]c23)CN1Cc1cccc2ccccc12	-1%	-7%
COc1ccccc1CNc1ccnc(-c2cccc(C#N)c2)n1	?	5%
CC(=O)OC1c2c(ccc3ccc(=O)oc23)OC(C)(C)C1OC(=O)CC(C)C (configuration not stated)	40µM*	-113%
COC(=O)C1CCN(Cc2ccc3c(c2)CN(C(=O)c2cc(-c4ccc(C)o4)[nH]n2)CCO3)CC1	?	-5%
O=c1c(O)c(-c2cccc(O)c2)oc2ccccc12	-16%	-10%
Cc1cccc(CNc2nc(-c3ccc4c(c3)OCO4)nc3ccccc23)c1	?	112µM*
COc1ccc(-c2nc3cc(F)ccc3cc2CN(C(=O)c2cccs2)C2CC2)cc1	-20%	-11%
CN(C)c1ncnc2ccc(-c3ccoc3)cc12	-29%	-23%
O=c1c(CCc2ccccc2)nc2cnc(N3CCOCC3)nc2n1Cc1cccs1	0%	-1%
c1ccc(-c2onc(-c3ccco3)c2-c2ccc3c(c2)OCO3)cc1	-18%	112µM*
COCCn1c(=O)c(-c2cn(C)c3ccccc23)nc2cnc(N3CCOCC3)nc21	-10%	-20%
C[C@@]12C(=O)OC(=O)[C@@]1(C)C1CCC2O1	12%	-33%
O=C(c1ccco1)N1CCC2(CCCN(c3cccc(-c4ccccc4)c3)C2)CC1	-15%	?
CN(Cc1ccco1)c1ncnc2ccc(-c3ccccc3Cl)cc12	40µM*	?
OC1(c2cccnc2)CCN(Cc2ccc3c(c2)CN(Cc2ccc4nsnc4c2)CCO3)CC1	9%	-14%
COc1cc([C@@H]2c3cc4c(cc3C(O[C@@H]3O[C@@H]5CO[C@@H](C)O[C@H]5[C@H](O)[C@H]3O)C3COC(=O)[C@@H]32)OCO4)cc(OC)c1OP(=O)(O)O (some centres not stated)	20%	-3%
CCC(=O)OC(OP(=O)(CCCCc1ccccc1)CC(=O)N1C[C@H](C2CCCCC2)C[C@H]1C(=O)O)C(C)C (some centres not stated)	-26%	-36%
Cc1cccc(C)c1N(CCCc1cccnc1)C(=O)C(C)N (configuration not stated)	-3%	13%
CCCC(=O)NCCc1c2n(c3ccc(OC)cc13)CCCc1ccccc1-2	14µM*	5%
COc1cc([C@@H]2c3cc4c(cc3[C@@H](O[C@@H]3O[C@@H]5CO[C@@H](C)O[C@@H]5[C@H](O)[C@@H]3O)[C@H]3COC(=O)[C@H]23)OCO4)cc(OC)c1O	-11%[29.6 µM]	-4%
COc1ccc(-c2oc3ccccc3c(=O)c2O)cc1	-10%	-5%
CCOC(=O)C1=C(C)NC(C)=C(C(=O)OC)C1c1cccc([N+](=O)[O-])c1 (configuration not stated)	7.9µM*!	0%
CCCC[C@@]1(C2CCCC2)Cc2cc(OCC(=O)O)c(Cl)c(Cl)c2C1=O	14µM*	-6%
SMILES	EPAC2 antag	EPAC1 agonist
CCC1OC(=O)C[C@@H](O)[C@H](C)[C@@H](O[C@@H]2O[C@H](C)C[C@H](N(C)C)[C@H]2O)[C@@H](CC=O)C[C@@H](C)C(=O)/C=C/[C@]2(C)OC2C1C (some centres not stated)	10%	-6%
CC(C)CC1C(=O)N2CCCC2C2(O)O[C@@](NC(=O)C3C=C4c5cccc6[nH]c(Br)c(c56)CC4N(C)C3)(C(C)C)C(=O)N12 (some centres not stated)	-19%	?
C1=Cc2ccccc2/C1=C/c1ccc(/C=C2\C=Cc3ccccc32)cc1	17%	?
COc1ncc2nc(-c3ccccc3)c(=O)n(Cc3cccs3)c2n1	?	112µM*
CCC(Oc1ccccc1)C(=O)N[C@@H]1C(=O)N2[C@@H]1SC(C)(C)[C@@H]2C(=O)O (some centres not stated)	5%	-20%
CC(C)=CCC/C(C)=C/CC/C(C)=C/CC/C(C)=C/CC/C(C)=C/CC/C(C)=C/CC/C(C)=C/CC/C(C)=C/CC/C(C)=C/CO	-21%	2%
